The values below come from PubChem BioAssay AID540317 (National Center for Advancing Translational Sciences (NCATS), 2011).

Screen size: about 390,000 compounds; about 2,200 (0.56%) were called active. Where a call stands in place of a potency, no number is given. Another 3% or so got no clear call; they are omitted. Calls follow the shape of the dose curve; as a rule, active = well fitted inhibition curve with a large enough effect; inconclusive = small, poorly fitted or top-dose-only effect; inactive = no such curve, though single readings can be large or run the other way. Only a selection was taken, and actives are over-represented in it overall.
Potency is read from the fitted curve at half-maximal effect.

In the assay the target is Chromobox protein homolog 1 (Homo sapiens) (UniProt P83916). The assay is described as follows: HTS for Inhibitors of HP1-beta Chromodomain Interactions with Methylated Histone Tails. Also: nearly all actives have a fitted effect of over 70% in size. The conditions noted are these: AlphaScreen HP1-beta / biotin-H3K9me3 peptide binding; series mostly up to 114 µM. The text has this: As our understanding of epigenetics expands, it is becoming clear that players in this field are potential targets for drug development. This area of epigenetic therapy has established applications for the treatment of cancer and neurological diseases. We have been involved in this field for a number of years and have performed high-throughput screens to identify the first small molecule inhibitors of protein methyltransferases. These methyltransferases target multiple substrates, and thus regulate many arms of an epigenetic pathway. The methylation of different substrates often generates docking sites for effector proteins that harbor binding domains (chromo, tudor, PHD, MBT and ANK repeats). It has been proposed that the binding sites generated for different proteins by these post-translational modifcations mediate downstream effects on chromatin. Consistent with this theory, di- and tri-methylation of histone H3K9 facilitates the binding of heterochromatin protein HP1. The HP1 protein harbors a chromodomain that is responsible for the methyl-dependent interaction between HP1 and lysine 9 of histone H3. HP1 was first described in flies as a heterochromatin associated protein that can regulate gene silencing. It harbors a chromodomain that binds H3K9me3. In addition, it harbors a chromoshadow domain that interacts with a large number of proteins that are involved in heterochromatin formation and gene repression. There are three highly related HP1 isoforms. All three variants are associated with pericentric heterochromatin and it is not clear whether they have specific or redundant functions. MPP8 is also involved in the repression of gene in euchromatic regions (unpublished data) and like HP1 its chromodomain binds H3K9me3. MPP8 harbors an ankyrin repeat region that is likely involved in binding and recruiting interacting proteins with transcriptional repressive function, much like the chromoshadow domain of HP1 does. We hypothesize that by inhibiting specific protein-protein interactions we will be able to develop compounds that block a single arm of an epigenetic pathway. The specificity attained by blocking a single protein-protein interaction will be far greater than that attained by blocking the enzyme that regulates one of many interactions. Low-affinity protein-protein interactions (Kd in the single- to double-digit micromolar range) such as those discussed here have been very difficult to assay by traditional techniques such as fluorescence polarization or fluorescence resonance energy transfer. We have developed a sensitive chemiluminescence-based assay (Quinn, et al. 2009), which serves as the starting point for this project. The following is a validation assay to identify lead compounds that can block methyl-dependent protein-protein interactions (specifically HP1-beta), which can be used as probes to analyze these methyl-driven interactions and perhaps even developed into targeted epigenetic therapies. NIH Chemical Genomics Center [NCGC] NIH Molecular Libraries Probe Centers Network [MLPCN] MLPCN Grant: DA031087 Assay Submitter (PI): Mark Bedford, University of Texas, Medical Anderson Cancer Center, TX
Chromobox protein homolog 1 (Homo sapiens), sequence (P83916 whole entry, looked up): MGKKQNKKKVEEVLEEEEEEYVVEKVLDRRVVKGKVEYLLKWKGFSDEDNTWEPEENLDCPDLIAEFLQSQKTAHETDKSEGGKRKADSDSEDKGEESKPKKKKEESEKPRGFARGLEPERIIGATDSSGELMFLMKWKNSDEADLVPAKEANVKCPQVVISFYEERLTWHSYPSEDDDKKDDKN
To each well, 2 uL of HP1-beta protein (final 50 nM) and 1 uL biotinylated histone peptide trimethylated at Lys9 [b-H3(1-18)K9me3] (final 50 nM) was added in 1x PBS buffer, pH 7.4, containing 0.01% Tween-20 using a nanoliter dispenser. Formation of a protein-peptide complex proceeded at room temperature for 30 min. A Kalypsys pin-tool was employed to transfer 23 nL of library compound solution in DMSO to each well. Aurintricarboxylic acid (ATA) was used as an intraplate control with a 12-point titration in duplicate. Following a 30 min incubation of the protein-peptide complex with compounds at room temperature, a mixture of 40 ug/mL each streptavidin-coated donor and nickel chelate acceptor AlphaScreen beads (final 10 ug/mL) was added in a 1 uL dispense for a final volume of 4 uL. […]
(In Alpha technology, singlet oxygen from a donor bead excites a nearby acceptor bead.)
With `COc1cc(NC(=O)c2nn(-c3ccc(C)cc3)c(=O)c3c2c2ccccc2n3C)cc(OC)c1OC`, the Potency entry was “inactive”.
Regarding `COc1ccc(N2CCN(C(CNS(=O)(=O)c3ccc(C)cc3)c3ccccc3)CC2)cc1` (centres undefined), the Potency is 31.6 µM (active).
The result for `Cc1ccc(C(=O)COC(=O)CCCC(=O)NC2CCCCC2)cc1[N+](=O)[O-]` reads “inactive”.
The result for `CCOC(=O)c1[nH]c(C)c(CCC(=O)N2CCN(c3ccccc3)CC2)c1C` reads “inactive”; that for `FC(F)(F)C1CCCN(c2nsc3ccccc23)C1` (centres undefined), 3.16 µM (active).
For `CCCN1CCC(=O)N(C(CSc2ccc(C)cc2)Cc2ccccc2)CC1` (centres undefined), the Potency entry was “inactive”.
The result for `CN1c2ccc(Cl)cc2-c2nc(SCC(=O)Nc3cc(F)ccc3F)ncc2S1(=O)=O` reads “inactive”; that for `CCN(CC)c1cc(NC2CCCCC2)c2c3c(onc13)-c1ccccc1C2=O`, 7.94 µM (active); that for `CC(=O)c1ccc(N2CCN(CC(=O)Nc3ccccc3N3CCOCC3)CC2)cc1`, “inactive”.
The result for `O=C(COc1ccccc1[N+](=O)[O-])NC1CC1` reads “inactive”.
For the compound `Cn1nnc2c(N3CCN(c4ccccc4)CC3)ncnc21`, the Potency entry is “inactive”.
On to `CCOC(=O)C1=C(NC(=S)NC(=O)c2ccccc2)c2ccccc2CC1(C)C`, for which the Potency entry was “inactive”.
The result for `COc1ccc(C(=O)Nc2nonc2-c2ccc(OC)c(OC)c2)cc1Cl` reads “inactive”; that for `CN=c1scc(-c2cc(OC)ccc2OC)n1/N=C/c1c(C)[nH]c2ccccc12`, 31.6 µM (active); that for `COc1ccc(CCN2C(=O)N(c3cccc(OC)c3)C(=O)C2CC(=O)Nc2ccccc2)cc1` (centres undefined), “inactive”.
Consider `COc1ccc(-c2onc(C)c2C)cc1S(=O)(=O)NCCc1ccccc1`, for which the Potency result was “inactive”.
Next, `CCOc1ccc(N2CC(C)Cn3c2nc2c3c(=O)n(Cc3c(F)cccc3Cl)c(=O)n2C)cc1` (centres undefined): “inactive”; `O=C(OC12CC3CC(CC(C3)C1)C2)c1ccc(NCc2cc(O)ccc2O)cc1`: 70.8 µM (active); `COC(=O)c1ccc(OC)c(Cn2c(=O)n(Cc3ccccc3)c(=O)c3c2c2cc(OC)ccc2n3C)c1`: “inactive”.
The result for `Cc1ccc(NN=Nc2nc3c([nH]2)c(=O)n(C)c(=O)n3C)cc1` reads 35.5 µM (active); that for `COc1ccc(Cl)cc1NC(=O)CN(C)Cc1ccc(OC)c(OC)c1`, 39.8 µM (active); that for `COC(=O)c1ccc(NC(=O)CSc2n[nH]c(-c3ccccc3)n2)cc1`, “inactive”.
Next, `O=C(c1cccc(Br)c1)N1CCN(Cc2cc(=O)n3nc(-c4ccccc4)sc3n2)CC1`: “inactive”.
With `Cc1cccc(C)c1-n1c(C)cc(/C=C2\C(=O)NN(c3ccccc3)C2=O)c1C`, the Potency is 15.8 µM (active).
For the compound `C=CCn1c(=S)[nH]c2scc(-c3ccco3)c2c1=O`, the Potency is 35.5 µM (active).
Next, `O=C(NC(=O)c1ccccc1N1CCCCC1)Nc1ccc(Br)cc1`: “inactive”; `NS(=O)(=O)c1cc(C(=O)OCC(=O)NNC(=O)c2ccccc2)ccc1Cl`: “inactive”; `Cc1ccc(Cn2cc(CCC(=O)NCc3ccc(OC(C)C)cc3)c3ccccc32)cc1`: “inactive”.
Regarding `Cc1ccc(Cl)cc1NC(=O)CCS(=O)(=O)c1ccc(Br)s1`, the Potency entry is “inactive”.
Next, `Cc1nc(SCC(=O)N2CCN(c3ccccc3)CC2)[nH]c(=O)c1C`: “inactive”.
The result for `COC(=O)c1ccc(NC(=O)CCc2c(C)nn(-c3ccc(N4CCCC4)nn3)c2C)cc1` reads “inactive”; that for `FC(F)(F)c1cc(Nc2nc3ccccc3c3nncn23)ccc1Cl`, “inactive”.
Next, `CCOC(=O)C1=C(c2ccc(OC)cc2)C(=O)c2ccccc2C1=O`: 31.6 µM (active); `COc1cccc(NC(=O)N2CCN(C(=O)c3nsc4ccccc34)CC2)c1`: “inactive”; `CCOc1ccc(CNC(=O)CCc2c(C)nn(-c3ccc(N4CCCCC4)nn3)c2C)cc1`: “inactive”.
As for `Cc1ccc(-c2ccc(CCC(=O)O)n2-c2ccc(C(N)=O)cc2)cc1`, the Potency result was “inactive”.
In the case of `COc1ccc(Cl)cc1NC(=O)CCC(=O)c1ccc(C)cc1`, the Potency result is “inactive”.
Regarding `O=C(c1cccs1)c1cn(CCOc2ccc(Cl)cc2)c2ccccc12`, the Potency result is “inactive”.
On to `CC1CCN(S(=O)(=O)c2ccc3c(c2)N(CC(=O)NCCc2ccccc2)C(=O)CO3)CC1`, for which the Potency entry is “inactive”.
Turning to `COc1ccc(CCNS(=O)(=O)c2cc(-c3cc(C)no3)ccc2C)cc1OC`, the Potency entry was “inactive”.
The result for `O=C(CSc1nc2ccccc2nc1Cc1ccccc1)N1CCCCC1` reads “inactive”.
The result for `COc1ccc(-c2ccc(OC)c(C3C4C=CCC(C)C4C(=O)N3Cc3ccccc3)c2)cc1C` (centres undefined) reads “inactive”.
Regarding `Cc1ccc(C(=O)NCCSc2c(C)[nH]c3ccccc23)cc1C`, the Potency result was “inactive”.
Consider `COc1ccc(N2CCN(S(=O)(=O)c3cc(Br)cnc3N)CC2)cc1`, for which the Potency result is “inactive”.
The result for `CC(C)(C)c1ccc(/C=C/C(=O)NC2CCS(=O)(=O)C2)cc1` (centres undefined) reads “inactive”; that for `CN(C)c1ccc(S(=O)(=O)NCC(=O)NCC2CCCCC2)cc1[N+](=O)[O-]`, “inactive”.
The result for `COc1cc(C2c3c(oc4ccccc4c3=O)C(=O)N2c2nc(C)c(C)s2)ccc1O` (centres undefined) reads “inactive”.
The result for `COc1ccc(CCNC(=O)c2ccc3c(c2)sc2nc(-c4ccc(C)cc4)cn23)cc1OC` reads “inactive”.
For `O=C(CSc1nc(-c2cccc(F)c2)[nH]c1-c1ccccc1)Nc1ccc2c(c1)OCO2`, the Potency entry is “inactive”.
